According to PubChem BioAssay (NCI):
About 83,000 compounds went through this panel and 20% of them were active in at least one assay; those are over-represented in the sample as a whole.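 The test compound was applied at a single concentration to cells in 96-well plates for 48 hours, and percent growth was recorded.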 Values without a mark were called inactive. Calls of active or inactive are those of the source. The calls were made as follows: active = growth percent below 10; inactive = the rest.

Test system: HL-60(TB) leukemia
Assay: NCI-60 one-dose screen, 48 h (100 = growth as untreated, 0 = no growth, -100 = all killed)
Details: 10 µM unless noted

Row | Structure (SMILES) | growth
1 | CCOc1ccc(/C=N/NC(=O)Cn2nc(Cc3ccccc3)c3onc(C)c3c2=O)cc1 | 89.7%
2 | COc1cc2oc(-c3cccc(C(=O)Nc4cccc([N+](=O)[O-])c4)c3)cc(=O)c2c(OC)c1OC | 101%
3 | Cn1cc(-c2cc(N)n3nc(-c4c[nH]c5ccc(Br)cc45)cc3n2)c2cc(Br)cnc21 | -44.2% (active)
4 | CO[C@@H]1CSS[C@H]1Cn1nc(-c2ccc(Oc3ccccc3)cc2)c2c(N)ncnc21 | 25.8%
5 | Cc1ccc(C(=O)Nc2cccc(C(=O)NC(=S)Nc3ccc(S(N)(=O)=O)cc3)c2)cc1 | 84.7%
6 | O=C(c1ccccc1)c1ccc2nc(-c3ccccc3Br)[nH]c2c1 | -52.4% (active)
7 | CC(=O)Nc1ccc(-n2cnc3cc(-c4ccc(O)cc4)ccc32)cc1F | -10.2% (active)
